TROY NFkB inh – inhibitors of TROY-dependent NF-kB signaling; Q293 LMP1-TROYcd NF-kB luciferase reporter, 4 h; inhibition, % at 10 µM; 0.98% of 360,000 active; AID 1347056;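 active means compounds whose plate-normalised and pattern-corrected inhibition of the luciferase reporter signal at the single screening dose is 50% or more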
EWS-Fli block – inhibitors of EWS/Fli oncoprotein transcriptional activity. inhibition, % at 12.6 µM. A673 NR0B1-luciferase reporter, viability-normalised. 0.67% of 350,000 active. AID 651661;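 active means mean inhibition of at least 50% after viability correction, with every replicate also passing that limit; inconclusive means mean reaches 50% but only one of two replicates passes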;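 further: firefly luciferase signal divided by Alamar Blue viability fluorescence both relative to DMSO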
EBV LMP1 NFkB – Epstein-Barr LMP1 NF-kappaB reporter inhibition. LMP1-induced NF-kappaB luciferase reporter cells, luminescence. inhibition, % at 12.5 µM. 0.69% of 350,000 active; in the data active means inhibition above about 41%; inconclusive means no clear call, values can overlap the other calls
LGR2 inh – blocks bursicon-induced cAMP signaling via Drosophila LGR2. 0.35% of 380,000 active. HEK293 LGR2, CRE-luciferase, bursicon-stimulated, 4 h. inhibition, % at 9.99 µM. AID 720647;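 active means drop in luminescence signal, shown as inhibition above about 50% in the replicate tests, limit read from the data, passing the limit was not always enough; inconclusive means probably only some replicates passing the limit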;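 further: agonist challenge used bursicon conditioned medium at about half maximal strength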
TWEAK-Fn14 inh – inhibitors of TWEAK-Fn14 interaction signaling; inhibition, % at 10 µM; 2% of 360,000 active; AID 1159606; TWEAK-stimulated Fn14 reporter cells, luciferase luminescence, 8 h; in the data active means inhibition above about 50%
Numbers stand for hits; i = inactive; ? = inconclusive; nt = not tested or not shown. Sampled rows, rich in hits. Any-hit rate of the full collection: about 2.6%.

SMILES	TROY NFkB inh	EWS-Fli block	EBV LMP1 NFkB	LGR2 inh	TWEAK-Fn14 inh
CCC(=NCc1ccco1)c1c(C(F)(F)F)[nH]n(-c2nc3ccccc3s2)c1=O	i	nt	i	nt	87
CN(C)CCC1(C2=CCCC2)CC/C(=C/c2ccc(Cl)cc2)C1=O (configuration not stated)	i	i	i	68.7	i
Cc1cc(O)c(CN(C)C)c2c1C(=O)/C(=C/c1ccco1)O2	i	i	i	i	i
O=C(N[C@H]1CC[C@@H](CCNC(=O)c2ccccc2F)O[C@@H]1CO)c1cnccn1	nt	i	nt	i	nt
O=C(CN1CCC(n2nnc3cc(C(F)(F)F)ccc32)CC1)Nc1ccc2c(c1)OCCO2	64	nt	i	nt	75
CS(=O)(=O)N1CC(=O)N2[C@H](C1)[C@@H](c1ccc(C#Cc3ccccc3)cc1)[C@@H]2CO	nt	i	nt	i	nt
Clc1ccc(OCc2nc(-c3ccccn3)no2)c(Br)c1	i	i	i	69	67
O=C(Oc1cncc(Cl)c1)c1ccco1	i	nt	i	nt	i
CNC(=O)c1ccc(S(=O)(=O)c2ccc(Cl)cc2)c(NC(C)=O)c1	i	i	i	i	i
COc1ccc(S(=O)(=O)Nc2ccc3c(c2)C(=O)N([C@H](C)CO)C[C@@H](C)[C@H](CN(C)S(=O)(=O)c2ccc(F)cc2)OCCCC[C@@H](C)O3)cc1	nt	i	nt	i	nt
COc1ccc(-c2cc(CCCC(=O)NCc3ccccn3)no2)cc1	i	i	i	i	86
Cc1ccccc1-c1ccc2c(c1)O[C@H](CN(C)Cc1ccncc1)[C@H](C)CN([C@H](C)CO)S2(=O)=O	nt	i	nt	i	nt
COc1ccc(NC(=O)CSCC(=O)NCc2ccco2)cc1	i	i	i	i	i
Cc1oc2c(c1C(=O)c1ccc(Cl)cc1)C(=O)C(=O)c1ccccc1-2	i	nt	90	nt	91
CC(NC(=O)c1ccc(F)cc1)C(c1cccs1)N1CCN(C)CC1 (configuration not stated)	i	nt	i	i	i
C(=C\c1ccco1)/c1ccc2ccccc2n1	i	i	nt	i	i
C[C@H]1CN([C@@H](C)CO)C(=O)c2cc(C#Cc3ccncc3)cnc2O[C@H]1CN(C)S(=O)(=O)c1ccccc1F	nt	i	nt	i	nt
CCC(=O)Nc1cccc(-c2cc3ccccc3oc2=O)c1	63	i	i	i	60
CCOC(=O)c1sc(NC(=O)Nc2ccc(Cl)cc2)cc1C	i	nt	i	nt	67
CCc1cc2c(SCC(=O)Nc3ccc(NC(C)=O)cc3)ncnc2s1	i	i	i	i	i
CCN(CC)CC(C)CNC(=O)CC(C(=O)N1CCc2ccccc21)n1ccnc1 (configuration not stated)	i	nt	i	i	56
O=C(CN1CCN(S(=O)(=O)c2ccccc2)CC1)NC(=O)NCc1ccco1	i	i	i	i	94.5
O=C(Nc1ccc(N2CCN(Cc3ccccc3F)CC2)cc1)c1ccc([N+](=O)[O-])o1	i	52.3	i	i	i
O=C(NC(=C(Cl)Cl)S(=O)(=O)c1ccc(Cl)cc1)c1ccccc1	i	i	i	i	96.1
C[C@@H]1CN([C@H](C)CO)S(=O)(=O)c2ccc(C#Cc3ccc(F)cc3)cc2O[C@H]1CN(C)C(=O)CN(C)C	nt	72.7	nt	i	nt
SMILES	TROY NFkB inh	EWS-Fli block	EBV LMP1 NFkB	LGR2 inh	TWEAK-Fn14 inh
Cc1ccc(C2(c3ccc(C)cc3)CC2C(=O)Nc2ccc([N+](=O)[O-])cc2O)cc1 (configuration not stated)	56	nt	i	nt	66
COc1ccc(NC(=O)/C(Cl)=C(/Cl)S(=O)Cc2ccccc2Cl)cn1 (configuration not stated)	nt	nt	89	nt	nt
O=C1C=C(c2ccccc2)C[C@@H](c2ccc3c(c2)OCO3)C1	i	i	i	i	i
COc1ccc(C(=O)NCCSc2ccccn2)cc1	i	nt	i	nt	65
CCOc1ccc2[nH]c3c(N4CCN(c5ccccn5)CC4)ncnc3c2c1	i	nt	i	nt	i
COc1ccc(CN(C)C[C@H]2Oc3ccc(NC(=O)c4ccncc4)cc3CC(=O)N([C@@H](C)CO)C[C@@H]2C)cc1	nt	nt	nt	i	nt
C[C@@H](OC(=O)c1[nH]cnc1C(=O)N1CCc2ccccc2C1)c1ccccc1	i	i	85	nt	i
CCOc1cccc(C(=O)Nc2cccc(C(C)=O)c2)c1	i	nt	i	i	i
O=C(Nc1ccc(NC(=O)c2ccco2)nc1)c1ccco1	i	i	45.2	60.4	73.6
NC(=O)c1nsc(C(=O)N(Cc2ccco2)C(C(=O)NCC2CCCO2)c2ccc(O)cc2)c1N (configuration not stated)	i	i	i	i	i
CCc1ccccc1N(CC(=O)NCc1ccco1)C(=O)c1snc(C(N)=O)c1N	i	nt	55	nt	i
CN(C)C(=O)C[C@@H]1CC[C@H]2[C@@H](COc3ccc(NS(=O)(=O)c4cccc(F)c4)cc3C(=O)N2C)O1	nt	i	nt	i	nt
Cc1ccc(S(=O)(=O)Nc2cccc3cccnc23)c([N+](=O)[O-])c1	79	i	i	i	99
O=S(=O)(Nc1nc2ccccc2nc1NCc1ccco1)c1ccc(Cl)cc1	i	nt	i	nt	i
CC(C)NC(=O)N1[C@H](CO)[C@@H](c2ccccc2)[C@@H]1CN(C)C(=O)c1cccnc1	nt	i	nt	i	nt
Cc1ccc2[nH]c(=O)c(CN(CCCN3CCOCC3)C(=O)NC3CCCCC3)cc2c1	i	nt	i	nt	i
O=C(CNC(=O)C1CCCCC1)OCC(=O)c1ccc(F)cc1	i	i	i	i	i
CCNc1nc(CN2CCOCC2)nc2sc3c(c12)CCC3	i	nt	65	i	i
COc1ccc(S(=O)(=O)Nc2cccc(-c3ccc4nncn4n3)c2)cc1	i	64	i	i	i
CCc1ccc(-c2cn3nc(C)c(C)nc3n2)cc1	i	nt	84	nt	60
Cn1c(=NC(=O)C2CC2)sc2cccc(F)c21	i	i	59.8	i	i
O=C(C[C@H]1CC[C@H]2[C@@H](COC[C@H](O)CN2C(=O)Nc2ccc(F)cc2)O1)NC1Cc2ccccc2C1	nt	i	nt	i	nt
O=C(N/N=C/c1ccc(O)cc1O)c1ccc(CN2C(=O)c3cccc4cccc2c34)cc1	i	i	50	i	i
O=C(C1CCCCC1)N1CCN(c2ncccn2)CC1	i	nt	48	i	i
Cc1nnc(SCC(=O)Nc2cc(C(C)(C)C)nn2-c2ccccc2)s1	i	nt	i	i	i
CO[C@@H]1CN(C)C(=O)c2ccc(NC(C)=O)cc2OC[C@@H](C)N(C(=O)Nc2ccccc2F)C[C@H]1C	nt	i	nt	i	nt
COc1cc2cc(NC(C)=O)cc(NCc3ccccc3)c2cc1OC	59	i	i	i	i
O=C(N/N=C/c1sc2ccccc2c1O)c1cccc2ccccc12	i	nt	53.9	i	i
CN(CCCS(=O)(=O)[O-])c1ccc(/C=C/c2ccc3ccccc3[n+]2C)cc1	i	i	i	i	i

Screening results deposited in PubChem by several laboratories.
